Screens (PubChem BioAssay)
NS1 function inh – inhibitors of influenza NS1 protein function; Potency, µM (titrated, usually from 46.1 µM); 0.4% of 270,000 active; calls by dose curve; note: actives are rising curves; nearly all actives have a fitted effect of over 50% in size
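A cell-based growth assay was used: compounds that relieve NS1-induced slow growth of budding yeast raise OD600. Assay medium was yeast nitrogen base with ammonium sulphate and -URA supplement, pH 6.0, with 2% galactose.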
Sm TGR inh – inhibitors of Schistosoma mansoni thioredoxin glutathione reductase; Q962Y6; purified TGR, DTNB reduction, TNB absorbance 405 nm; 3% of 360,000 active; Potency, µM (top dose mostly 114 µM), actives largely listed as inhibitors; AID 485364; note: nearly all actives have a fitted effect of over 60% in size
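First, TGR (20 nM dispensed) and NADPH were mixed with compound. Second, a 15 min room-temperature incubation followed. Third, further NADPH and then DTNB were added to start the reaction. Finally, TNB absorbance was monitored kinetically.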
Pf growth 96h – P. falciparum growth inhibition at 96 hours; 6.9% of 320,000 active; AID 504834; P. falciparum luciferase reporter growth, 96 h; Potency, µM (highest dose often 28.7 µM), hits mostly inhibitors
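Plates of compound plus infected erythrocytes (2% hematocrit, 0.05% parasitemia final) incubate 96 hours, 37 C, 5% CO2. Detection reagent added; reduced luminescence from the parasites' luciferase reporter flags inhibition.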
Shiga inhibitor – blocks Shiga toxin action in Vero cells. Vero cells, Shiga toxin protein synthesis inhibition reporter. inhibition, % at 38.7 µM. 9.2% of 290,000 active. AID 2315; in the data active = inhibition mostly above about 28%, no sharp cut-off; inactive = mostly below about 43%
CHX counter – counter-screen for Shiga toxin inhibitors: cycloheximide protein synthesis inhibition | cell reporter, cycloheximide protein synthesis inhibition counterscreen | max response, % | 12% of 300,000 active | AID 2314; in the data active = max response mostly above about 13%, no sharp cut-off; inactive = mostly below about 14%; note: read at 38.3 µM for the half of the compounds with a filed dose
Pf growth 48h – P. falciparum growth inhibition at 48 hours (one generation); Potency, µM (highest dose often 28.7 µM), usual class: inhibitors; P. falciparum luciferase growth in erythrocytes, 48 h; AID 504832; 5.9% of 310,000 active
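Read-out is firefly luciferase luminescence from an integrated reporter in P. falciparum, so falling signal marks reduced parasite growth. Infected erythrocytes were at 2% hematocrit and 0.1% parasitemia (final) in Albumax-supplemented RPMI 1640.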
Numbers stand for hits; n = inactive; u = inconclusive; x = not tested or not shown; [ ] = remark or other dose. Only some compounds are listed: those with a hit (about 21% of all), similar ones and a draw of the others. Unless noted, calls come from the whole dose curve; as a rule, active = well fitted curve in the direction sought with a large enough effect; inconclusive = small, poorly fitted or top-dose-only effect, or another doubt; inactive = no such curve, though single readings can be large; an effect the other way counts as inactive or inconclusive.

SMILES | NS1 function inh | Sm TGR inh | Pf growth 96h | Shiga inhibitor | CHX counter | Pf growth 48h
COc1cc(N/C=C(\C(C)=O)c2ccccc2)cc(OC)c1 | n | n | u | n | n | u
COc1ccc(OC)c(/C(C)=N/Nc2ccc(C(=O)O)cc2)c1 | n | n | n | 55 | 38 | n
O=C(CCN1CCN(c2ccccc2)CC1)NNC(=O)Cc1ccc(Br)cc1 | x | n | n | x | x | n
COc1ccc(C(CC(=O)N2CCCCC2)c2c(OC)cc(OC)c3c(-c4ccccc4)cc(=O)oc23)cc1 (stereo unspecified) | n | u | 13µM | n | n | 12µM
O=C(/C=C/c1ccc(Cl)cc1Cl)c1ccc[nH]1 | n | x | n | 74.6 | 33.7 | n
Cc1nn(-c2ccc(N3CCCCC3)nn2)c(C)c1CCC(=O)NCc1ccc(OC(C)C)cc1 | x | n | x | x | x | x
CCOC(=O)C1(CCc2ccccc2)CCN(Cc2cccc3nccnc23)CC1 | n | n | n | n | n | u
Cc1nc(SCC(=O)OCc2ccccc2)c(C#N)c(-c2ccccc2)c1C(=O)Nc1ccccc1 | n | n | u | n | n | u
Cc1ccc(-c2nc(CN3CCCCC3CCN3CCCC3=O)c(C)o2)o1 (stereo unspecified) | n | n | n | n | n | n
Cc1ccccc1-c1oc(C)c(C)[n+]1[O-] | x | 25µM | n | n | n | n
Cc1csc(NC(=O)CCC(=O)c2cccs2)n1 | x | n | u | n | 19 | u
Cc1cc(C)nc(CCNC(=O)c2cc(COc3ccc(F)cc3Cl)on2)n1 | n | n | u | n | n | u
O=C(COc1ccc(S(=O)(=O)N2CCCCC2)cc1)NCc1ccncc1 | n | n | n | n | n | n
CCOC(=O)CCNC(=O)Nc1ccc2nc(C)n(Cc3ccc(Cl)cc3)c(=O)c2c1 | n | n | n[5.75 µM] | n | n | n
COc1ccc(S(=O)(=O)N=Nc2c(O)[nH]c3ccccc23)cc1 | x | u | n | n | n | n
O=C(NC(=S)Nc1ccc2oc(=O)ccc2c1)c1ccco1 | n | u | n | 53.4 | 19.1 | n
Cc1ccc(N2C(=O)NC(=O)/C(=C/c3cnc(-c4ccccc4)nc3)C2=O)cc1C | n | 1.8µM | n | n | n | n
COc1ccc(-n2c(C)nn(C)c2=O)cc1 | n | n | u | n | n | n
Cc1ccc(C)c(OCC(O)CN2CCc3ccccc3C2)c1C (stereo unspecified) | n | n | 11.7µM | n | n | 9.28µM
Cc1nnc(SCc2nc(N)nc(Nc3ccccc3)n2)s1 | n | n | n | 68.9 | 38.2 | n
Cc1ccc(N(CC(=O)Nc2ccc3c(c2)OCCO3)S(C)(=O)=O)cc1 | n | n | n | 59.7 | 54.0 | n
Fc1cccc(CSc2ccc(-c3ccco3)nn2)c1 | n | 32µM | n | 79 | 67 | n
Cc1cccc(-c2nc3c(c(SCC(=O)N4CCOCC4)n2)Cc2c(CO)cnc(C)c2O3)c1 | n | 22.4µM | n | n | n | 5.86µM
O=C(NCc1n[nH]c(=S)n1-c1ccccc1Cl)c1ccc(S(=O)(=O)N2CCCCC2)cc1 | n | n | u | n | n | n
Cc1ccc(F)c([C@H]2C3C=CCC(c4ccccc4)C3C(=O)N2Cc2ccccc2)c1 (stereo partly specified) | n | n | u | n | n | 11.7µM
SMILES | NS1 function inh | Sm TGR inh | Pf growth 96h | Shiga inhibitor | CHX counter | Pf growth 48h
O=C(NCCOc1ccccc1Cl)c1ncn[nH]1 | n | n | n | n | n | n
Cc1ccc(C(=O)NN2C(=O)C3C4C=CC(C4)[C@@H]3C2=O)cc1 (stereo partly specified) | n | n | n | n | n | 1.9µM
C/C(=N/NS(=O)(=O)c1ccc(Cl)cc1)c1cccc(NC(=O)c2ccncc2)c1 | n | n | n | n | n | u
COc1ccc(NC(=O)NCCCN2CCC(Cc3ccccc3)CC2)cc1 | n | n | u | n | n | n
CCCCc1ccc(/C(C)=N/NC(=O)C2CCCC2)cc1 | n | n | u | n | n | n
O=C(/C=C/c1ccccc1)OCCCN=C1NS(=O)(=O)c2ccccc21 | n | x | 5.22µM | n | n | n
CCCc1nn2c(=O)c(C(c3cccc(Cl)c3)c3c(O)nc4sc(CCC)nn4c3=O)c(O)nc2s1 | n | n | n | n | n | n
CCCC(=O)Nc1ccc(Sc2ccc([N+](=O)[O-])cc2)cc1 | n | u | 15µM | n | n | 12µM
